# Measured values published in PubChem BioAssay AID1259415 (National Center for Advancing Translational Sciences (NCATS), 2018).
# The whole screen tested about 410,000 compounds, of which about 18,000 (4.4%) were called active. About 7% were inconclusive and are not listed. The sample holds actives, similar compounds and a random draw of the others, so the mix is not that of the screen. Values without a mark were called inactive. Rule as the data show it: active = activity change below about -60%; inconclusive = no clear call, values can overlap the other calls; inactive = above about -39%.
# Experiment: qHTS Assay for inhibitors of the human cytomegalovirus (HCMV)
# Conditions: HFF cells, HCMV-luciferase reporter, 72 h; at 57.5 µM; active compounds read low
# Source text: NCGC Assay Overview: Infection with human cytomegalovirus (HCMV) continues to pose significant threats for pregnant women and immunocompromised hosts. HCMV causes serious morbidity and mortality in transplant recipients, and congenital HCMV is the leading infectious cause of mental retardation and deafness in children. In the 1990s, the annual costs associated with the disease burden of congenital CMV were estimated at around $2 billion. A HCMV vaccine is not available yet and HCMV therapies result in intolerable side effects and emergence of drug resistant viruses. […] Towards this goal we have developed and characterized a luciferase HCMV reporter that was initially used in 96 well plates and then optimized to 1536-well plates for utilization in screening of the MLSMR collection, the NGCG diversity collection and the NCGC Pharmaceutical Collection of approved and investigational drugs.
# NCGC Assay Protocol Summary:
# This is a cell-based assay for HCMV inhibition in HFFs cells. The screening used 2 compound doses and the HCMV-luciferase at MOI of 1 PFU/cell. Cells were treated and infected with HCMV. At 72 h post infection cell lysates were collected and luciferase activity was determined using the Glomax-Multi + Detection System (Promega, Madison, WI). Data were normalized to the controls for basal activity (buffer only) and known HCMV inhibitors Salinmoycin.
# 1536-well assay protocol for the assay:
# (1) Add 3 ul CMV/HFF cell culture. 1000 cells/well in DMEM nirmal media.
# (2) Incubate 16 hr at 37C.
# (3) Add 23 nl control compound, 10uM of Salinomycin.
# (4) Add 23 nl compounds in DMSO solution.
# (5) Add 3 ul CMV suspension. Final 1 puf/ul, Virus stock 2000pfu/ul
# (6) Incubate 72 hrs at 37C.
# (7) Add 4 ul OneGlo Luc Reagent.
# (8) Incubate 5 min at room temperature.
# % is scaled to controls: 0 for no effect and ±100 for the full control effect.
row,SMILES,"activity change, negative = inhibition"
1,CCC(CC)c1nnc(NC(=O)C2=COCCO2)s1,-1.99%
2,CC1CN(C(=O)c2ccc3c(c2)OCO3)OC(c2ccccc2)O1 (stereo not given),26.2%
3,COc1cc(Cl)c(C)cc1NC(=O)CCc1nc2cccnc2n1Cc1cccs1,11%
4,COc1cc(C(=O)N2CCN(C(=O)COc3cccc(C)c3)CC2)cc(OC)c1OC,28.1%
5,O=C(O)c1cccc(N=NN2CCCCCC2)c1,134%
6,Cc1ccc(S(=O)(=O)N(C)C)cc1NC(=O)c1ccccc1Br,-5.46%
7,COC(=O)C[C@H]1C=C[C@H](NC(=O)c2ccc(F)cc2)[C@@H](CO)O1,21.6%
8,COc1cccc(C(NC(C)=O)c2nc(-c3ccccc3OC)cs2)c1 (stereo not given),28.9%
9,CCOCCCNC(=O)c1cn(CC)c2ccc(S(=O)(=O)N3CCc4ccccc4C3)cc2c1=O,8.54%
10,CCCCN(CC)C(=O)c1c[nH]c2ccc(S(=O)(=O)Nc3cccc(OC)c3)cc2c1=O,7.97%
11,COc1ccc(OC)c(NC(=O)CN2CCCN(Cc3cc(C)ccc3C)S2(=O)=O)c1,0%
12,c1ccc(-c2nc(NCc3ccco3)c3ccccc3n2)cc1,-68% (active)
13,CN(C)CCNC(=O)c1ccc(Cl)c2cc3ccccc3nc12,-98.5% (active)
14,CCOC(=O)c1ccc(NC(=O)CCS(=O)(=O)c2ccc3c(c2)oc(=O)n3C)cc1,0.775%
15,COc1ccc(NC(=O)CSc2nc3ccccc3[nH]2)cc1,2.79%
16,CCS(=O)(=O)c1ncc(N(Cc2ccc(F)cc2)Cc2ccco2)c(C(=O)Nc2cc(C)ccc2C)n1,-29.7%
17,COc1ccccc1N1CCN(C2C(=O)c3ccccc3N2C(C)=O)CC1 (stereo not given),0%
18,CC(=O)c1c(C)n(S(=O)(=O)c2ccc(Cl)cc2)c2ccc(NS(=O)(=O)c3ccc(Cl)cc3)cc12,1.89%
19,COc1cccc(-c2nc3ccc(N4CCN(C)CC4)cc3[nH]2)c1,-68.2% (active)
20,CCCCc1nnc(NC(=O)CSc2nc(N)cc(=O)[nH]2)s1,-10.9%
21,CN1CCN(C(=O)CCc2ncc(C(F)(F)F)cc2Cl)CC1,-28.5%
22,Cc1ccc(-n2c(SCC(=O)Nc3ncc(Cl)cc3Cl)nc3ccccc32)cc1,-98.7% (active)
23,CC1CCN(c2nc3ccc(C(=O)N4CCN(c5ccccc5)CC4)cc3s2)CC1,31.7%

row,SMILES,"activity change, negative = inhibition"
1,O=c1cc(CSc2ccccn2)nc(N2CCN(c3ccccc3)CC2)[nH]1,15.5%
2,COc1cc(NC(=O)CCn2nc(C)cc2C)cc(OC)c1OC,9.6%
3,Cc1ccc(-n2c(/C=C/c3cccc(C(F)(F)F)c3)nc3ccccc3c2=O)cc1,-5.7%
4,COc1ccc(S(=O)(=O)NCc2cccn2Cc2cccc(C)c2)cc1Cl,-8.25%
5,CN(Cc1cccs1)C(=O)Cc1c[nH]c2ccccc12,26%
6,Cc1cc(C)c2sc(NC(=O)c3ccc(S(=O)(=O)N4CCCC4)cc3)nc2c1,1.97%
7,Cc1ccccc1CCNC(=O)C1CCN(c2nc3ccccc3nc2C(F)(F)F)CC1,-6.7%
8,CCOC(=O)c1c(NC(=O)CCl)sc(C(=O)N(CC)CC)c1C,-99% (active)
9,O=C(CCCN1C(=O)/C(=C\c2ccccc2)SC1=S)Nc1ccccc1O,-94.8% (active)
10,COCCCNC(=O)c1ccc(NC(=O)c2nsc3ccccc23)cc1,114%
11,CCOC(=O)c1cnc2ccc(F)cc2c1Nc1ccc2c(c1)OCCO2,-76.3% (active)
12,CCCCc1cc(=O)oc2c(C)c(OCC(=O)N3CCC(C(N)=O)CC3)ccc12,-17.9%
13,CSc1nc(=O)c2c(n1C)NC(=O)CC2c1ccccc1OC(C)C (stereo not given),-11%
14,COc1ccc(OCC(=O)Nc2ccc(NC(=O)c3ccco3)c(C)c2)cc1,-98.9% (active)
15,c1ccc(Cc2nn3c(Cn4cnc5ccccc54)nnc3s2)cc1,-65.2% (active)
16,O=C(NC1CCCC1)C(c1ccco1)N(C(=O)c1csnn1)c1ccccc1 (stereo not given),13.9%
17,CC1CCCC(NC(=O)COC(=O)[C@@H]2CC(O)CN2S(=O)(=O)c2ccc3c(c2)OCCO3)C1C (stereo not given in full),10.5%
18,CCCn1c(N)c(C(=O)CSc2nc3ccccc3c(=O)n2-c2ccc(OC)cc2)c(=O)[nH]c1=O,-29.3%
19,COc1ccccc1NC(=O)C1CCN(C(=O)c2ccc(C(C)(C)C)cc2)CC1,28.4%
20,Cc1ccccc1-n1c(=O)c2ccccc2n(Cc2ccc(F)cc2)c1=O,-13.5%
21,Cc1c(Cl)cccc1NC(=O)C1CCCN(c2ncnc3onc(C)c23)C1 (stereo not given),4.4%
22,COc1ccccc1CNC(=O)c1ccccc1NC(=O)c1nsc2ccccc12,12.6%
